Out of some 2,300 compounds screened, about 20 (0.9%) were called active. This excerpt belongs to a sample that is enriched for actives. Values without a mark were called inactive.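 The calls were made as follows: active = mean percent activation across replicates above the counterscreen hit cutoff of 9.17%; inactive = the rest.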

For this test, the target named is Glucose-dependent insulinotropic receptor (Homo sapiens) (UniProt Q8TDV5). The test can be described thus: GPR119 activators in beta-arrestin cells, confirmation, counter-screen for GPR151 activator project, cell-based, PathHunter beta-arrestin, luminescence, set 2 (AID 1508607).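 Also: 0% = median of sample wells and 100% = wells given EA reagent.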 Particulars: 90 min, at 11.2 µM, stronger effect = higher value. On the technique in general: A counterscreen serves to expose hits that act by an unwanted route or on another target.
Glucose-dependent insulinotropic receptor (Homo sapiens), sequence (Q8TDV5 whole entry, looked up): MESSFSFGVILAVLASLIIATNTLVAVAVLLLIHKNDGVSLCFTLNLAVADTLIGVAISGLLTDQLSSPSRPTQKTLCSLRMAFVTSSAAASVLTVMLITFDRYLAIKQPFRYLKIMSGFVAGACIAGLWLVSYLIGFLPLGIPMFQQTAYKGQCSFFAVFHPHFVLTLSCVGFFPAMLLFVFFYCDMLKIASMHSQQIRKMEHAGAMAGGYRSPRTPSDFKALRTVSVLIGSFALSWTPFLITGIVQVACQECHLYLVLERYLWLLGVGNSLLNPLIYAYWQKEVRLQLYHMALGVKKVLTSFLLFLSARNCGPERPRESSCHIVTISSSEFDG
On to `C[C@@H]1O[C@@H](O[C@H]2C[C@@H](O)[C@]3(CO)[C@H]4[C@H](O)C[C@]5(C)[C@@H](C6=CC(=O)OC6)CC[C@]5(O)[C@@H]4CC[C@]3(O)C2)[C@H](O)[C@H](O)[C@H]1O`, for which the activation is 18.4% (active).

Turning to `COc1ccc2[nH]c(C)c(CCNCc3ccc(OC(F)(F)F)cc3)c2c1`, the activation was 0.78%.

Regarding `C[C@H]1CC[C@@H]2[C@@H](C)[C@H]3[C@H](CC4[C@@H]5CC=C6CC(O[C@@H]7O[C@H](CO)C(O[C@@H]8O[C@@H](C)[C@H](O)[C@@H](O)[C@H]8O)[C@H](O)[C@H]7O[C@@H]7O[C@@H](C)[C@H](O)[C@@H](O)[C@H]7O)CC[C@]6(C)[C@H]5CC[C@@]43C)N2C1` (stereo not given in full), the activation was 28.4% (active).

As to `CCn1c(/C=C/C=C2\N(C)c3ccccc3C2(C)C)[n+](Cc2ccccc2)c2ccccc21`, the activation was 15.3% (active).

As to `CCc1ccc(NC(=O)CN2CC(c3ccccc3)CC2=O)cc1` (stereo not given), the activation is 2.2%.

`CC[n+]1c(/C=C/C=C2\N(C)c3ccccc3C2(C)C)n(-c2ccccc2)c2cc(Cl)ccc21`: the activation is 4.85%.

Consider `CC[n+]1c(/C=C/C=C2\N(C)c3ccccc3C2(C)C)n(-c2ccccc2)c2ccc(C)cc21`, for which the activation was 2.58%.

In the case of `CCN1C(=O)c2ccccc2Sc2ccc(C(=O)N3CCC4(CC3)OCCO4)cc21`, the activation is 0.67%.

In the case of `O=C(NC(O)C(Cl)(Cl)Cl)c1ccccc1` (stereo not given), the activation was -0.61%.

Take `COCCN1C(=S)NC2c3cccc(OC)c3OC1(C)C2C(=O)OC` (stereo not given): the activation was -2.57%.

Regarding `COc1ccc(CN2CCNCC2CCO)c(C)c1C` (stereo not given), the activation is 0.92%.

Regarding `O=C(NCc1ccc(Cl)cc1)C(Cl)(Cl)Cl`, the activation is 1.33%.

For `O=c1c2ccccc2nc(/C=C/c2ccccc2)n1-c1cccc(C(F)(F)F)c1`, the activation was 1.19%.

Consider `COc1cccc(C2N(c3ccccn3)C(=O)C3CCCN32)c1` (stereo not given), for which the activation is -1.97%.

For `Cc1cccc(C)c1-n1nnnc1C1(NCCc2c(C)[nH]c3ccccc23)CCCCC1`, the activation is -3.88%.

Values taken from PubChem BioAssay AID1508607 (The Scripps Research Institute Molecular Screening Center, 2020).
